In PubChem BioAssay (NCI):
This is part of a sample that, as a whole, favours compounds with a hit. Of some 83,000 tested, about 20% had one in any assay.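 Note: values are percent growth. 100 is the growth of untreated cells, values between 100 and 0 indicate rising inhibition; between -100 and 0 indicates cell death.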 The source made the active and inactive calls. Rule for the calls: active = growth percent below 10; inactive = the rest.

Columns and labels:
Test in all cases: NCI-60 one-dose screen, 48 h (100 = growth as untreated, 0 = no growth, -100 = all killed)
Details in all cases: 10 µM unless noted
HCT-15 colon = tested on: HCT-15 colon
HT29 colon = tested on: HT29 colon
SNB-75 CNS = tested on: SNB-75 CNS
SNB-19 CNS = tested on: SNB-19 CNS
U251 CNS = tested on: U251 CNS
PC-3 prostate = tested on: PC-3 prostate
SK-MEL-5 melanoma = tested on: SK-MEL-5 melanoma
UACC-62 melanoma = tested on: UACC-62 melanoma
LOX IMVI melanoma = tested on: LOX IMVI melanoma
SK-MEL-28 melanoma = tested on: SK-MEL-28 melanoma

Measured: growth

O=C(Nc1cccc2c1C(=O)c1cccc(NC(=O)c3ccc(C(=O)Nc4cccc5c4C(=O)c4cccc(NC(=O)c6ccccc6)c4C5=O)cc3)c1C2=O)c1ccccc1
inactive: HCT-15 colon 105% | HT29 colon 112% | SNB-75 CNS 89.7% | SNB-19 CNS 105% | U251 CNS 101% | PC-3 prostate 87.7% | SK-MEL-5 melanoma 105% | UACC-62 melanoma 89% | LOX IMVI melanoma 102% | SK-MEL-28 melanoma 103%

CC(C)n1nc(-c2ccc3oc(N)nc3c2)c2c(N)ncnc21
active: HCT-15 colon 0.972% | HT29 colon 4.07% | SNB-75 CNS -51.4% | SNB-19 CNS 0.364% | U251 CNS 1.15% | PC-3 prostate 0.237% | SK-MEL-5 melanoma -40.3% | UACC-62 melanoma -45% | LOX IMVI melanoma -16.4% | SK-MEL-28 melanoma -24%

Cc1ccc(S(=O)(=O)c2nc(-c3ccccc3)oc2S(C)=O)cc1 (stereo not given)
active: HCT-15 colon -53.1% | HT29 colon -31.8% | LOX IMVI melanoma -87.7% | SK-MEL-28 melanoma -63.2%
inactive: SNB-75 CNS 66.7% | SNB-19 CNS 68.9% | U251 CNS 45.1% | PC-3 prostate 22.3% | SK-MEL-5 melanoma 44.4% | UACC-62 melanoma 50.6%

C/C(=N\NC(=O)c1ccc(C(C)(C)C)cc1)c1ccc(O)cc1O
inactive: HCT-15 colon 16.5% | HT29 colon 25.3% | SNB-75 CNS 54.7% | SNB-19 CNS 40.1% | U251 CNS 25.2% | PC-3 prostate 33.8% | UACC-62 melanoma 14.1% | SK-MEL-28 melanoma 36.1%
active: SK-MEL-5 melanoma -41.9% | LOX IMVI melanoma -4.95%

O=C(CN1C(=O)c2ccccc2S1(=O)=O)Nc1nc(-c2cc3ccccc3oc2=O)cs1
inactive: HCT-15 colon 108% | HT29 colon 103% | SNB-75 CNS 97.3% | SNB-19 CNS 101% | U251 CNS 99.2% | PC-3 prostate 97.7% | SK-MEL-5 melanoma 99.1% | UACC-62 melanoma 97.8% | LOX IMVI melanoma 99.5% | SK-MEL-28 melanoma 107%

Cc1nn(C)c2ncnc(Nc3ccccc3Br)c12
inactive: HCT-15 colon 101% | HT29 colon 97.7% | SNB-75 CNS 111% | SNB-19 CNS 101% | U251 CNS 95.3% | PC-3 prostate 102% | SK-MEL-5 melanoma 97.7% | UACC-62 melanoma 93.3% | LOX IMVI melanoma 101% | SK-MEL-28 melanoma 102%

CNC1=C([N+](=O)[O-])C(c2ccc(OC)cc2)C(C#N)=C(c2ccc[nH]2)O1 (stereo not given)
inactive: HCT-15 colon 106% | HT29 colon 107% | SNB-75 CNS 88.6% | SNB-19 CNS 97% | U251 CNS 101% | PC-3 prostate 97.1% | SK-MEL-5 melanoma 98.2% | UACC-62 melanoma 91.8% | LOX IMVI melanoma 99% | SK-MEL-28 melanoma 108%

CCOc1ccc(-c2cc(C3(S(=O)(=O)c4ccc(C)cc4)CC=CC3)on2)cc1
inactive: HCT-15 colon 75.3% | HT29 colon 77.7% | SNB-75 CNS 97.3% | SNB-19 CNS 95.4% | U251 CNS 89.4% | PC-3 prostate 75.2% | SK-MEL-5 melanoma 69.8% | UACC-62 melanoma 66.7% | LOX IMVI melanoma 91.1% | SK-MEL-28 melanoma 115%

COc1ccc(N/N=C/c2ccc3c(c2)Sc2ccccc2N3C)cc1
inactive: HCT-15 colon 84.5% | HT29 colon 98.6% | SNB-75 CNS 73.5% | SNB-19 CNS 81.1% | U251 CNS 63.9% | PC-3 prostate 44.4% | SK-MEL-5 melanoma 77% | UACC-62 melanoma 10.8% | LOX IMVI melanoma 28.1% | SK-MEL-28 melanoma 100%

COc1cc(OCc2cccc(-c3ccc4c(c3)OCCO4)c2C)cc(OC)c1C=O
inactive: HCT-15 colon 60.1% | HT29 colon 67.6% | SNB-75 CNS 81.2% | SNB-19 CNS 72.7% | U251 CNS 85.6% | PC-3 prostate 65.5% | UACC-62 melanoma 38% | LOX IMVI melanoma 58.7% | SK-MEL-28 melanoma 67.1%
active: SK-MEL-5 melanoma -9.95%

O=C(Nc1ncc(Cc2cc(C(F)(F)F)ccc2Cl)s1)C(=S)N1CCOCC1
inactive: HCT-15 colon 78.6% | HT29 colon 95.1% | SNB-75 CNS 86.7% | SNB-19 CNS 96.9% | U251 CNS 90.3% | PC-3 prostate 81.3% | SK-MEL-5 melanoma 96.6% | UACC-62 melanoma 72.6% | LOX IMVI melanoma 90.5% | SK-MEL-28 melanoma 114%

C=C(CNCCc1ccc(O)cc1)[C@@H]1CC[C@]2(CO)CC[C@]3(C)[C@H](CC[C@@H]4[C@@]5(C)CCC(N)C(C)(C)[C@@H]5CC[C@]43C)[C@@H]12 (stereo not given in full)
active: HCT-15 colon -79.3% | HT29 colon -49.9% | SNB-75 CNS -97.8% | SNB-19 CNS -86.1% | U251 CNS -84.4% | PC-3 prostate -75.3% | SK-MEL-5 melanoma -95.2% | UACC-62 melanoma -86.7% | LOX IMVI melanoma -86.7% | SK-MEL-28 melanoma -90.5%

Nc1ncnc2c1N=C(c1ccc([N+](=O)[O-])cc1)CC(c1ccc3c(c1)OCO3)N2 (stereo not given)
inactive: HCT-15 colon 103% | HT29 colon 97.3% | SNB-75 CNS 69.1% | SNB-19 CNS 83.6% | U251 CNS 89% | PC-3 prostate 72.6% | SK-MEL-5 melanoma 80.2% | UACC-62 melanoma 77.9% | LOX IMVI melanoma 85.3% | SK-MEL-28 melanoma 108%

COc1cc2c(cc1OC)CC[N+](CCC[N+](C)(C)C)=C2
inactive: HCT-15 colon 101% | HT29 colon 88.5% | SNB-75 CNS 80.2% | SNB-19 CNS 110% | U251 CNS 98.9% | PC-3 prostate 83.9% | SK-MEL-5 melanoma 104% | UACC-62 melanoma 110% | LOX IMVI melanoma 99.3% | SK-MEL-28 melanoma 98.7%

O=C(/C=C/c1ccco1)Nc1ncc(Cc2ccc(F)cc2)s1
inactive: HCT-15 colon 15.3% | SNB-75 CNS 19.9% | SNB-19 CNS 48% | U251 CNS 22.6% | PC-3 prostate 30.2% | SK-MEL-5 melanoma 25.9% | UACC-62 melanoma 16.8% | LOX IMVI melanoma 28.9% | SK-MEL-28 melanoma 48%
active: HT29 colon 7.2%

COc1ccc(S(=O)(=O)NC2c3ccccc3CC2O)cc1OC (stereo not given)
inactive: HCT-15 colon 102% | HT29 colon 107% | SNB-75 CNS 80.1% | SNB-19 CNS 98.6% | U251 CNS 102% | PC-3 prostate 97.8% | SK-MEL-5 melanoma 103% | UACC-62 melanoma 96.2% | LOX IMVI melanoma 102% | SK-MEL-28 melanoma 114%

Cn1cc(-c2csc(-c3cn(CCO)c4ccc(F)cc34)n2)c2cccnc21
inactive: HCT-15 colon 41.5% | HT29 colon 18.2% | SNB-75 CNS 46.4% | SNB-19 CNS 69.6% | U251 CNS 49.3% | PC-3 prostate 44.6% | SK-MEL-5 melanoma 62.9% | UACC-62 melanoma 52.4% | LOX IMVI melanoma 44.8% | SK-MEL-28 melanoma 74.4%

COc1ccc(C2CC(=O)Oc3c(OC)c4c(c(OC)c32)OCO4)cc1 (stereo not given)
inactive: HCT-15 colon 87.6% | HT29 colon 99.4% | SNB-75 CNS 98.6% | SNB-19 CNS 107% | U251 CNS 99.6% | PC-3 prostate 106% | SK-MEL-5 melanoma 105% | UACC-62 melanoma 91.1% | LOX IMVI melanoma 90.3% | SK-MEL-28 melanoma 95.6%

Cc1c2ccncc2c(C)c2c1c1ccccc1n2CCCCCC(=O)O
inactive: HCT-15 colon 87.1% | HT29 colon 101% | SNB-75 CNS 82.8% | SNB-19 CNS 86.1% | U251 CNS 85.8% | PC-3 prostate 86.2% | SK-MEL-5 melanoma 89.8% | UACC-62 melanoma 85.2% | LOX IMVI melanoma 74.4% | SK-MEL-28 melanoma 113%

COc1ccc(NC(=O)CSc2oc(-c3ccccc3)nc2S(=O)(=O)c2ccc(Cl)cc2)c(OC)c1
active: SNB-75 CNS -1.47%
inactive: HCT-15 colon 73.7% | HT29 colon 70.3% | SNB-19 CNS 55.4% | U251 CNS 50.6% | PC-3 prostate 61% | SK-MEL-5 melanoma 66.3% | UACC-62 melanoma 41.4% | LOX IMVI melanoma 76.1% | SK-MEL-28 melanoma 67.1%

CC(Cc1cccc2ccccc12)C(N)=O (stereo not given)
inactive: HCT-15 colon 101% | HT29 colon 101% | SNB-75 CNS 98.6% | SNB-19 CNS 104% | U251 CNS 105% | PC-3 prostate 93.8% | SK-MEL-5 melanoma 101% | UACC-62 melanoma 98.8% | LOX IMVI melanoma 101% | SK-MEL-28 melanoma 108%

CNC1=C(Br)C(=O)c2c(C(=O)OC)c(C)nc(C)c2C1=O
inactive: HCT-15 colon 36.8% | HT29 colon 19.8% | SNB-75 CNS 139% | SNB-19 CNS 82.9% | U251 CNS 71.1% | PC-3 prostate 48.9% | LOX IMVI melanoma 35.3% | SK-MEL-28 melanoma 91.3%
active: SK-MEL-5 melanoma -90.9% | UACC-62 melanoma 1.42%

Fc1ccc(/C=C/c2cc(/C=C/c3ccc(F)cc3)n(-c3cc(F)cc(F)c3)n2)cc1
inactive: HCT-15 colon 103% | HT29 colon 78.7% | SNB-75 CNS 91% | SNB-19 CNS 105% | U251 CNS 117% | PC-3 prostate 76.4% | SK-MEL-5 melanoma 100% | UACC-62 melanoma 85.7% | LOX IMVI melanoma 102% | SK-MEL-28 melanoma 101%

O=C(/C=C/C12c3ccccc3C(c3ccccc31)C1C(=O)NC(=O)C12)c1cccs1 (stereo not given)
inactive: HCT-15 colon 26.3% | HT29 colon 22.6% | SNB-75 CNS 17.1% | SNB-19 CNS 39.2% | U251 CNS 15.8% | PC-3 prostate 33.6% | SK-MEL-5 melanoma 54.8% | UACC-62 melanoma 37.2% | LOX IMVI melanoma 28.6% | SK-MEL-28 melanoma 45.8%

C=C(C)[C@@H]1CC[C@]2(C#N)CC[C@]3(C)[C@H](CC[C@@H]4[C@@]5(C)CCCNC(C)(C)[C@@H]5CC[C@]43C)[C@@H]12
active: HT29 colon 9.37% | LOX IMVI melanoma -44.3%
inactive: HCT-15 colon 23% | SNB-75 CNS 83.9% | SNB-19 CNS 78.6% | U251 CNS 16.7% | PC-3 prostate 68.7% | SK-MEL-5 melanoma 86.4% | UACC-62 melanoma 88.6% | SK-MEL-28 melanoma 97.3%

COc1cc(CNC(=O)CCCC/C=C/C(C)C)ccc1OCc1cn(-c2ccc(C(F)(F)F)cc2)nn1
inactive: HCT-15 colon 59.7% | HT29 colon 79% | SNB-75 CNS 49.7% | SNB-19 CNS 76.1% | U251 CNS 46.7% | PC-3 prostate 62.2% | SK-MEL-5 melanoma 97.1% | UACC-62 melanoma 84.3% | LOX IMVI melanoma 60.3% | SK-MEL-28 melanoma 107%

Cc1ccc2c(c1)CC(O)CC1C(=O)N(CCO)CC(=O)N21 (stereo not given)
inactive: HCT-15 colon 106% | HT29 colon 96.1% | SNB-75 CNS 83% | SNB-19 CNS 102% | U251 CNS 95.4% | PC-3 prostate 96.8% | SK-MEL-5 melanoma 104% | UACC-62 melanoma 97.3% | LOX IMVI melanoma 96.2% | SK-MEL-28 melanoma 102%
